# Data as given in PubChem BioAssay (EPA / NIEHS).
# Records with an inconclusive call do not appear. Calls of active or inactive are those of the source. The calls were made as follows, unless noted: active = hit-call score of the fitted dose curve at least 0.9, where 1 is the maximum; inactive = score below 0.9.
# Legend:
# [1] = ATG_DR4_LXR_CIS: Attagene CIS-FACTORIAL HepG2 Assay for human Liver X Receptor (LXR), DR4 submotif (AID 2282929); details: HepG2 Attagene DR4 cis-reporter, mRNA transcription; actives raise or lower the signal
# Outline: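 Endogenous factor activity at a DR4 cis-element is read as reporter mRNA in transiently transfected HepG2 cells. Exposure lasts 24 h; transcripts are amplified, fluorescently labelled and sized by capillary electrophoresis, with DMSO as baseline.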
# [2] = ATG_AP_1_CIS: Attagene CIS-FACTORIAL HepG2 Assay for human Activator Protein 1 (AP-1) (AID 2282931); details: HepG2 Attagene cis-factorial AP-1 reporter mRNA; actives raise or lower the signal
# Outline: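 Fluorescence of labelled PCR fragments separated by capillary electrophoresis gives reporter mRNA levels. HepG2 with transfected cis-regulated reporter units, 24 h exposure; DMSO serves as baseline for bidirectional curve fits.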
# [3] = molecular target: Hepatocyte nuclear factor 3-beta (Homo sapiens) (UniProt Q9Y261); experiment: ATG_FoxA2_CIS: Attagene CIS-FACTORIAL HepG2 Assay for human Forkhead box A2 (FOXA2) (AID 2282942); details: HepG2 cis-reporter transcription factor activity, 24 h; actives raise or lower the signal
# Hepatocyte nuclear factor 3-beta (Homo sapiens), sequence (Q9Y261 whole entry, looked up): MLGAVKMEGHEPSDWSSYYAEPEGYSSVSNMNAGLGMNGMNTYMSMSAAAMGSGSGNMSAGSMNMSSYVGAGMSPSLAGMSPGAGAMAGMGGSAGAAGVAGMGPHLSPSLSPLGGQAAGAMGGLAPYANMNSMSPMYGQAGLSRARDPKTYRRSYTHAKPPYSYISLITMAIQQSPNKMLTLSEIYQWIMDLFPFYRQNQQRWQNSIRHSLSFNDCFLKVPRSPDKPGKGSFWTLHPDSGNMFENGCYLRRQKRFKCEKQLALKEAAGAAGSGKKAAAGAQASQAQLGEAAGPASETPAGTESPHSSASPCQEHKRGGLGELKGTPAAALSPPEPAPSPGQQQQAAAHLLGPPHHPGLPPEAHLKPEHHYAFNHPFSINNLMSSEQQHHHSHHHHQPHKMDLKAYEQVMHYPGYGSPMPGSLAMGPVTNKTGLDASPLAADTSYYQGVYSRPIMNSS
# Outline: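 Cells: HepG2, transient multiplex reporter transfection. Exposure 24 h. Detection: reporter-specific RT-PCR, fluorescent labelling, restriction digest, capillary electrophoresis. Analysis: bidirectional curve fit, DMSO as negative control.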
# [4] = molecular target: Heat shock factor protein 1 (Homo sapiens) (UniProt Q00613); experiment: ATG_HSE_CIS: Attagene CIS-FACTORIAL HepG2 Assay for human Heat Shock Transcription Factor 1 (HSE) (AID 2282953); details: HepG2 HSE cis-reporter, Attagene RNA transcription; actives raise or lower the signal
# Heat shock factor protein 1 (Homo sapiens), sequence (Q00613 whole entry, looked up): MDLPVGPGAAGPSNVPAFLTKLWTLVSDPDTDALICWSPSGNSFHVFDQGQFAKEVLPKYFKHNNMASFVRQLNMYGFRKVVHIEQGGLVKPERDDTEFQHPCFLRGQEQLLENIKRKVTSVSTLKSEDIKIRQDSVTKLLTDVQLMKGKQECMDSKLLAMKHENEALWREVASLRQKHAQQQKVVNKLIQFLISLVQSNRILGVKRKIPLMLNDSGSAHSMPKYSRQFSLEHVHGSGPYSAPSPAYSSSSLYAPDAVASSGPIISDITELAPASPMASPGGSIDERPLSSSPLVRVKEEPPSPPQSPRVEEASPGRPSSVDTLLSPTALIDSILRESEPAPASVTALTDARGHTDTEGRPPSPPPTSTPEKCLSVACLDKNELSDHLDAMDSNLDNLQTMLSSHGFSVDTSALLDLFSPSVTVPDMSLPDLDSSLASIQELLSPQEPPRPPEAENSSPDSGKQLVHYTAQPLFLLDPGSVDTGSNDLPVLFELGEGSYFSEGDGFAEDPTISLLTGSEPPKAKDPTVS
# Outline: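 After a 24 h incubation with test chemical, transfected HepG2 cells were harvested for RNA; reporter transcripts were measured by RT-PCR and capillary electrophoresis. Values reflect gain or loss of signal relative to DMSO.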
# [5] = ATG_RORE_CIS: Attagene CIS-FACTORIAL HepG2 Assay for human RAR-related Orphan Receptor Element (RORE) (AID 2282959); details: HepG2 Attagene cis-factorial RORE reporter, mRNA; actives raise or lower the signal
# Outline: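 Multiplexed reporter assay measuring mRNA induction from a cis promoter element in transiently transfected HepG2 cells after 24 h treatment. Detection via RT-PCR and capillary electrophoresis fluorescence; DMSO serves as baseline.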
# [6] = molecular target: Signal transducer and activator of transcription 3 (Homo sapiens) (UniProt P40763); experiment: ATG_STAT3_CIS: Attagene CIS-FACTORIAL HepG2 Assay for human Signal Transducer and Activator of Transcription 3 (STAT3) (AID 2282963); details: HepG2, Attagene cis-factorial STAT3 reporter transcription; actives raise or lower the signal
# Signal transducer and activator of transcription 3 (Homo sapiens), sequence (P40763 whole entry, looked up, the tested form may be a part): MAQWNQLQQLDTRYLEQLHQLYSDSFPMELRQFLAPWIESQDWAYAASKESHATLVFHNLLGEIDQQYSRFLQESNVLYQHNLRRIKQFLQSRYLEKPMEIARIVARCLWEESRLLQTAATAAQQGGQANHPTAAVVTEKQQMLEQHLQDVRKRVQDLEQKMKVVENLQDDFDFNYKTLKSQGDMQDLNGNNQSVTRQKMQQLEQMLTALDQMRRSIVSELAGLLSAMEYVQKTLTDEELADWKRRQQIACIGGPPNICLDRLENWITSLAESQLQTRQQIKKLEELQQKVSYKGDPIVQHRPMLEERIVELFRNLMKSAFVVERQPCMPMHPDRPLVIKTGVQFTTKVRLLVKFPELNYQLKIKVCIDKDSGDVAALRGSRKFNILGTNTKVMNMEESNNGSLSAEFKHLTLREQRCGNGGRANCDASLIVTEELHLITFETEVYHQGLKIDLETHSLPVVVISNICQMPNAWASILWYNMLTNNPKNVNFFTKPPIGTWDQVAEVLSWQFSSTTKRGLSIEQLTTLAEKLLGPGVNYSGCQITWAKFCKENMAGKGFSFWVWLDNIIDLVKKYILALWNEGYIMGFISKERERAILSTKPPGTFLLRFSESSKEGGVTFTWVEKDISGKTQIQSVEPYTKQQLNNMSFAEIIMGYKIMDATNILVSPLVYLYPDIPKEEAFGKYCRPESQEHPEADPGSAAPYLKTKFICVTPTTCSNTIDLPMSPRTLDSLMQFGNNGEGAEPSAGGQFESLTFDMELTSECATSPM
# Outline: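 Fluorescence intensity of 6-FAM-labelled reporter fragments, separated by capillary electrophoresis after RT-PCR, gave the signal. Cells were HepG2 transfected with cis-element reporter units and treated 24 h; fitting was bidirectional relative to DMSO.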
# [7] = ATG_TCF_b_cat_CIS: Attagene CIS-FACTORIAL HepG2 Assay for human T-Cell-Factor with beta-catenin (TCF/b-cat) (AID 2282965); details: HepG2 TCF/beta-catenin cis-reporter transcription, actives raise or lower the signal
# Outline: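 HepG2 cells transiently transfected with cis-promoter-driven multiplexed reporter units; reporter mRNA measured 24 h after dosing by RT-PCR, FAM labelling, HpaI digestion and capillary electrophoresis. Bidirectional fitting relative to DMSO baseline.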
# [8] = ATG_TAL_CIS: Attagene CIS-FACTORIAL HepG2 Assay for human TAL Basal Promoter (AID 2282966); details: HepG2 Attagene cis-factorial TAL promoter reporter; actives raise or lower the signal;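 also: background control endpoint measuring basal TAL promoter reporter mRNA not a specific factor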
# Outline: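 Background-control endpoint: basal TAL promoter reporter transcripts in transiently transfected HepG2, measured 24 h after dosing. Read-out by RT-PCR with fluorescent primer extension and capillary electrophoresis; gain or loss of signal fitted relative to DMSO.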
# [9] = ATG_TGFb_CIS: Attagene CIS-FACTORIAL HepG2 Assay for human Transforming Growth Factor (TGF) (AID 2282967); details: HepG2 Attagene CIS TGFb reporter, mRNA transcription; actives raise or lower the signal
# Outline: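 Transcript-level reporter readout: HepG2 transfectants, 24 h exposure, RNA to cDNA, reporter-specific PCR, fluorescent primer extension, capillary sizing against ROX standards. Gain- or loss-of-signal relative to DMSO.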
# [10] = ATG_VDRE_CIS: Attagene CIS-FACTORIAL HepG2 Assay for human Vitamin D Receptor Element (VDRE) (AID 2282968); details: HepG2 VDRE cis-reporter transcription, actives raise or lower the signal
# Outline: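 Compounds were applied for 24 h to HepG2 cells transfected with promoter-regulated reporter units. Total RNA was reverse-transcribed, and reporter amplicons were fluorescently labelled and sized by capillary electrophoresis.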
# [11] = molecular target: X-box-binding protein 1 (Homo sapiens) (UniProt P17861); experiment: ATG_Xbp1_CIS: Attagene CIS-FACTORIAL HepG2 Assay for human X-box Binding Protein 1 (XBP1) (AID 2282972); details: HepG2 XBP1 cis-element reporter, Attagene multiplex; actives raise or lower the signal
# X-box-binding protein 1 (Homo sapiens), sequence (P17861 whole entry, looked up): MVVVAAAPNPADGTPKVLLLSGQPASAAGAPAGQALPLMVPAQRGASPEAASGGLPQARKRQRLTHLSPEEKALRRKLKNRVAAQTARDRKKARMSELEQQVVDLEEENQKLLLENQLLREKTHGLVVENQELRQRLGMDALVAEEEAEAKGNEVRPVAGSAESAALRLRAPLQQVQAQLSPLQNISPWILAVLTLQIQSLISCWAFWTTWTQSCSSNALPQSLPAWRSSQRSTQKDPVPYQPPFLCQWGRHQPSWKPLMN
# Outline: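 Human hepatoma HepG2, cis-element reporter system, 24 h treatment; mRNA quantified by RT-PCR/CE fluorescence; fit relative to DMSO.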
# [12] = molecular target: Transcriptional activator Myb (Homo sapiens) (UniProt P10242); experiment: ATG_Myb_CIS: Attagene CIS-FACTORIAL HepG2 Assay for human Myeloblastosis (Myb) Proto-Oncogene Transcription Factor (AID 2282986); details: HepG2 Attagene CIS-FACTORIAL Myb reporter transcription; actives raise or lower the signal
# Transcriptional activator Myb (Homo sapiens), sequence (P10242 whole entry, looked up): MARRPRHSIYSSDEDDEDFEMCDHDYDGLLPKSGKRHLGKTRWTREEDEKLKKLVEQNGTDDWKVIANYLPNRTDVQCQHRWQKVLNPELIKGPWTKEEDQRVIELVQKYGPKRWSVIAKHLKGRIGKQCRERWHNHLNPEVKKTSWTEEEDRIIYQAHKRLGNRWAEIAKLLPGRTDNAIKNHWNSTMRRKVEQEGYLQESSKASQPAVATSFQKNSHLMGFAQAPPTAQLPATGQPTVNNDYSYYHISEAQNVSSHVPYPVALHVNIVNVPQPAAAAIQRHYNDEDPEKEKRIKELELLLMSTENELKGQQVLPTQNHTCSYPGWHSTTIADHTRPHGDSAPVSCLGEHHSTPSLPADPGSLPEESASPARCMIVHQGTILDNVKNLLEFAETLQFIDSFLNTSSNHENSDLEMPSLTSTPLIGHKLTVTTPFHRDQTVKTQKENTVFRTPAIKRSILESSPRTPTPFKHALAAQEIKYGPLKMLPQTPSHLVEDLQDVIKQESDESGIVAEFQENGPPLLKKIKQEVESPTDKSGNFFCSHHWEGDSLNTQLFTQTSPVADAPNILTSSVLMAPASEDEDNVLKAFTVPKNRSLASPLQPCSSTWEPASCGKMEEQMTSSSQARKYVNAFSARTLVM
# Outline: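 Endogenous transcription factor activity at a Myb-responsive cis element is reported in human liver HepG2 cells after 24 h chemical treatment. Reporter mRNA is detected by RT-PCR and capillary electrophoresis fluorescence, with DMSO as baseline.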
# [13] = molecular target: Nuclear respiratory factor 1 (Homo sapiens) (UniProt Q16656); experiment: ATG_NRF1_CIS: Attagene CIS-FACTORIAL HepG2 Assay for human Nuclear Respiratory Factor 1 (NRF1) Orphan Gene (AID 2282987); details: HepG2 NRF1 cis-element reporter, Attagene multiplex; actives raise or lower the signal
# Nuclear respiratory factor 1 (Homo sapiens), sequence (Q16656 whole entry, looked up): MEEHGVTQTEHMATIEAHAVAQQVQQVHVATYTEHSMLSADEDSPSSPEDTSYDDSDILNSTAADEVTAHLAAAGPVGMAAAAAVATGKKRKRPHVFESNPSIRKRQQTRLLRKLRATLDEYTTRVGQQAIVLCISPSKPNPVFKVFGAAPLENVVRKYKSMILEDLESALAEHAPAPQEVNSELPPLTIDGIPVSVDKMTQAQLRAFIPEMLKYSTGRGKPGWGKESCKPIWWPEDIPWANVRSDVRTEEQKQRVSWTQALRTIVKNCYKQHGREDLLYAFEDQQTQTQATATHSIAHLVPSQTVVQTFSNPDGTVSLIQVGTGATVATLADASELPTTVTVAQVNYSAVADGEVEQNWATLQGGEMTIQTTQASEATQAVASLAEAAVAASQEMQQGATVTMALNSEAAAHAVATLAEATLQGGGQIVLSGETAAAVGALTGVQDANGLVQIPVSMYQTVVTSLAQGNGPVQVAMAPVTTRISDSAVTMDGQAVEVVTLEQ
# Outline: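 Human hepatoma HepG2 cells carrying transfected promoter-regulated reporter units were incubated with test chemicals for 24 h. Reporter transcripts were measured by RT-PCR plus capillary electrophoresis, and endpoints derived by bidirectional fitting with DMSO as baseline.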
# [14] = molecular target: Myc proto-oncogene protein (Homo sapiens) (UniProt P01106); experiment: ATG_Myc_CIS: Attagene CIS-FACTORIAL HepG2 Assay for human Myelocytomatosis (Myc) Proto-Oncogene Transcription Factor (AID 2282990); details: HepG2, Attagene cis-reporter transcription factor activity; actives raise or lower the signal
# Outline: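 Transiently transfected HepG2 cells bearing cis-promoter reporter units for endogenous transcription factors; 24 h exposure. Reporter mRNA measured by RT-PCR, 6-FAM primer extension, HpaI cut and capillary electrophoresis; bidirectional fit relative to DMSO.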
# [15] = ATG_NRF2_ARE_CIS: Attagene CIS-FACTORIAL HepG2 Assay for human Nuclear Factor Erythroid 2 Related Factor 2 (NFR2) response to Antioxidant Response Elements (ARE) (AID 2282992); details: HepG2 Attagene ARE/NRF2 reporter, transcription factor activity; actives raise or lower the signal
# Outline: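 Fluorescence intensity of reporter-specific cDNA fragments, separated by capillary electrophoresis, reflects mRNA induction in transfected HepG2 cells at 24 h. Activity is fitted bidirectionally, DMSO serving as baseline.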
# [16] = ATG_Oct_MLP_CIS: Attagene CIS-FACTORIAL HepG2 Assay for human Octamer-Binding Transcription Factor (Oct) (AID 2282993); details: HepG2 Attagene cis-factorial Oct reporter, mRNA; actives raise or lower the signal
# Outline: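 Cells of the HepG2 line express promoter-controlled reporter sequences whose mRNA levels, after 24 h treatment, are measured by RT-PCR and capillary electrophoresis. Increases and decreases are scored relative to DMSO.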
# [17] = molecular target: Cellular tumor antigen p53 (Homo sapiens) (UniProt P04637); experiment: ATG_p53_CIS: Attagene CIS-FACTORIAL HepG2 Assay for human p53 Transcription Factor (AID 2282994); details: HepG2 p53 cis-element reporter, Attagene mRNA; actives raise or lower the signal
# Cellular tumor antigen p53 (Homo sapiens), sequence (P04637 whole entry, looked up): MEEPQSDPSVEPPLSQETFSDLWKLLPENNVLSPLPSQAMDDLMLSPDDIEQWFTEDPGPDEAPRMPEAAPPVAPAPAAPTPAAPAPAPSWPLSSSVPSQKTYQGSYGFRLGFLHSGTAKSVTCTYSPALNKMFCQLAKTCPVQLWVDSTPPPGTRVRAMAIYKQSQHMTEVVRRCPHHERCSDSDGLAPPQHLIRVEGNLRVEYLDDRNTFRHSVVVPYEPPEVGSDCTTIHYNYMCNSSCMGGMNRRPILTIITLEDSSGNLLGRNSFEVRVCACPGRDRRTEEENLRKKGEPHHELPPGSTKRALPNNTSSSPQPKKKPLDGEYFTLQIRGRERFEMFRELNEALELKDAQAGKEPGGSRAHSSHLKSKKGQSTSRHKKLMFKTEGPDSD
# Outline: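 Transiently transfected HepG2 (multiple cis reporter transcription units); exposure 24 h; reporter RNA via RT-PCR, 6-FAM extension, 2 h HpaI digest at 37 C, CE detection; DMSO baseline.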
# [18] = molecular target: Nuclear receptor subfamily 1 group I member 2 (Homo sapiens) (UniProt O75469); experiment: ATG_PXR_TRANS: Attagene TRANS-FACTORIAL HepG2 Assay for human Pregnane X Receptor (PXR) (AID 2283008; active = hit-call score of the fitted dose curve at least 0.9, where 1 is the maximum)
# Nuclear receptor subfamily 1 group I member 2 (Homo sapiens), sequence (O75469 whole entry, looked up, the tested form may be a part): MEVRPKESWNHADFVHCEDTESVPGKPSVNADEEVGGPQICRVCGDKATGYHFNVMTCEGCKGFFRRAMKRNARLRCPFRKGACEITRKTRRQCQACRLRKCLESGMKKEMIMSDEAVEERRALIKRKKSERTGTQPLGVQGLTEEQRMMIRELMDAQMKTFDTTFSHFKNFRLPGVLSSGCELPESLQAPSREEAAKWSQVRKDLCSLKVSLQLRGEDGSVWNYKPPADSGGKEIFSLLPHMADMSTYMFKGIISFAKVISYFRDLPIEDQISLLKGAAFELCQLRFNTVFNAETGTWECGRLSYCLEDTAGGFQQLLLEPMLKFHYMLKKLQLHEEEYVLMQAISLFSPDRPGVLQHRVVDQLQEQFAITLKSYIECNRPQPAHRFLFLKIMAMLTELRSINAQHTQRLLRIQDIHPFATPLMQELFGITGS
# Outline: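 Transient HepG2 transfectants carrying multiplexed reporter transcription units; PXR activity read through a Gal4 chimera. 24 h exposure. RT-PCR/CE fluorescence; upward curve fit referenced to DMSO.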
# [19] = ATG_XTT_Cytotoxicity: Cytotoxicity Assessment in the Attagene TRANS-FACTORIAL HepG2 Assay (AID 2283584; active = hit-call score of the fitted dose curve at least 0.9, where 1 is the maximum)
# Outline: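 Viability endpoint from XTT after 24 h chemical exposure of reporter-transfected human HepG2 liver cells; signal loss fitted relative to DMSO negative control.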
# [20] = molecular target: Hypoxia-inducible factor 1-alpha (Homo sapiens) (UniProt Q16665); experiment: ATG_HIF1a_CIS: Attagene CIS-FACTORIAL HepG2 Assay for human Hypoxia Inducible Factor 1 (HIF1A) (AID 2282951); details: HepG2 Attagene cis-factorial HIF1a reporter transcription; actives raise or lower the signal
# Hypoxia-inducible factor 1-alpha (Homo sapiens), sequence (Q16665 whole entry, looked up): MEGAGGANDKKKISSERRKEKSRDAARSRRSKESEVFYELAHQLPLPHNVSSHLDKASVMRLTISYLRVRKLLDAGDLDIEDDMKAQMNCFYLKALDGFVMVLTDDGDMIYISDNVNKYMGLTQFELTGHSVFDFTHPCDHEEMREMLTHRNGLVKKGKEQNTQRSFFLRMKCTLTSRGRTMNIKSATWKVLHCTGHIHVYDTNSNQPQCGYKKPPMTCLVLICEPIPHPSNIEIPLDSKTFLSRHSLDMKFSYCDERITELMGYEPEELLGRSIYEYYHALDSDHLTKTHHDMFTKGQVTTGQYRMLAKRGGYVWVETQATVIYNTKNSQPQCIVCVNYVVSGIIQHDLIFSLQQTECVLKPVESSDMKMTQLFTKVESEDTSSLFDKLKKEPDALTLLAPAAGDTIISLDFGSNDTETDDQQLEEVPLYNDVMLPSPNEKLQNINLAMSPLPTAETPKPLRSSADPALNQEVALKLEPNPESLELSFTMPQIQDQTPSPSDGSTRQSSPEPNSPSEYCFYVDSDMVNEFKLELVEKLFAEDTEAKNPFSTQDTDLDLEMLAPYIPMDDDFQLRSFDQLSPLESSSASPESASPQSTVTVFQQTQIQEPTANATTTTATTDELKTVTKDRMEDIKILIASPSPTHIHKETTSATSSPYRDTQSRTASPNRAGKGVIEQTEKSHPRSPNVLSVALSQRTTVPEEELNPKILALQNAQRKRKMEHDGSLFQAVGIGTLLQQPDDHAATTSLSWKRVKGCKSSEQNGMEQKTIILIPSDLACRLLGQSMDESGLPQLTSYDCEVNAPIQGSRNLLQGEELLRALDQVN
# Outline: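 HepG2, transient cis-reporter library, 24 h dosing. RNA → RT (oligo dT) → PCR → 6-FAM primer extension → HpaI → CE. Bidirectional curve fit vs DMSO.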
smiles,measurement,setting,value
Nc1ccc(S(=O)(=O)Nc2cnc3ccccc3n2)cc1,outcome,[1],inactive
same,outcome,[2],inactive
same,outcome,[3],inactive
same,outcome,[4],inactive
same,outcome,[5],inactive
same,outcome,[6],inactive
same,outcome,[7],inactive
same,outcome,[8],inactive
same,outcome,[9],inactive
same,outcome,[10],inactive
same,outcome,[11],inactive
same,outcome,[12],inactive
same,outcome,[13],inactive
same,outcome,[14],inactive
same,outcome,[15],inactive
same,outcome,[16],inactive
same,outcome,[17],inactive
same,outcome,[18],inactive
same,outcome,[19],inactive
CC1(C)S[C@@H]2[C@H](NC(=O)[C@H](N)c3ccccc3)C(=O)N2[C@H]1C(=O)O,outcome,[1],inactive
same,outcome,[2],inactive
same,outcome,[3],inactive
same,outcome,[4],inactive
same,outcome,[5],inactive
same,outcome,[6],inactive
same,outcome,[7],inactive
same,outcome,[8],inactive
same,outcome,[9],inactive
same,outcome,[11],inactive
same,outcome,[12],inactive
same,outcome,[13],inactive
same,outcome,[14],inactive
same,outcome,[15],inactive
same,outcome,[17],inactive
same,outcome,[18],inactive
same,outcome,[19],inactive
NC(=O)c1ccc(N)cc1,outcome,[1],inactive
same,outcome,[2],inactive
same,outcome,[3],inactive
same,outcome,[20],inactive
same,outcome,[4],inactive
same,outcome,[5],inactive
same,outcome,[6],inactive
same,outcome,[7],inactive
same,outcome,[8],inactive
same,outcome,[9],inactive
same,outcome,[10],inactive
same,outcome,[11],inactive
same,outcome,[12],inactive
same,outcome,[13],inactive
same,outcome,[14],inactive
same,outcome,[15],inactive
same,outcome,[17],inactive
same,outcome,[19],inactive
Cc1cc2nc3c(=O)[nH]c(=O)nc-3n(C[C@H](O)[C@H](O)[C@H](O)CO)c2cc1C,outcome,[1],inactive
same,outcome,[2],inactive
same,outcome,[3],inactive
same,outcome,[4],inactive
same,outcome,[5],inactive
same,outcome,[6],inactive
same,outcome,[7],inactive
same,outcome,[8],inactive
same,outcome,[9],inactive
same,outcome,[11],inactive
same,outcome,[12],inactive
same,outcome,[13],inactive
same,outcome,[14],inactive
same,outcome,[15],inactive
same,outcome,[16],inactive
same,outcome,[17],inactive
[O-][n+]1ccc(Cl)cc1,outcome,[1],inactive
same,outcome,[2],inactive
same,outcome,[3],inactive
same,outcome,[20],inactive
same,outcome,[4],inactive
same,outcome,[5],inactive
same,outcome,[6],inactive
same,outcome,[7],inactive
same,outcome,[8],inactive
same,outcome,[9],inactive
same,outcome,[10],inactive
same,outcome,[11],inactive
same,outcome,[12],inactive
same,outcome,[13],inactive
same,outcome,[14],inactive
same,outcome,[15],inactive
same,outcome,[17],inactive
same,outcome,[18],inactive
same,outcome,[19],inactive
CCOC(=O)CC(=O)OCC,outcome,[1],inactive
same,outcome,[2],inactive
same,outcome,[3],inactive
same,outcome,[20],inactive
same,outcome,[4],inactive
same,outcome,[5],inactive
same,outcome,[6],inactive
same,outcome,[7],inactive
same,outcome,[8],inactive
same,outcome,[9],inactive
same,outcome,[10],inactive
same,outcome,[11],inactive
same,outcome,[12],inactive
same,outcome,[13],inactive
same,outcome,[14],inactive
same,outcome,[15],inactive
same,outcome,[16],inactive
same,outcome,[17],inactive
CCCCOC(=O)COc1ccc(Cl)cc1Cl,outcome,[1],inactive
same,outcome,[2],inactive
same,outcome,[3],inactive
same,outcome,[20],inactive
same,outcome,[4],inactive
same,outcome,[5],inactive
same,outcome,[6],inactive
same,outcome,[7],inactive
same,outcome,[8],inactive
same,outcome,[9],inactive
same,outcome,[10],inactive
same,outcome,[11],inactive
same,outcome,[12],inactive
same,outcome,[13],inactive
same,outcome,[14],inactive
same,outcome,[15],inactive
same,outcome,[16],inactive
same,outcome,[17],inactive
same,outcome,[18],inactive
same,outcome,[19],inactive
COC(=O)c1ccccc1,outcome,[1],inactive
same,outcome,[2],inactive
same,outcome,[3],inactive
same,outcome,[20],inactive
same,outcome,[4],inactive
same,outcome,[5],inactive
same,outcome,[6],inactive
same,outcome,[7],inactive
same,outcome,[8],inactive
same,AC50,[9],500 nM (active)
same,outcome,[10],inactive
same,outcome,[11],inactive
same,outcome,[12],inactive
same,outcome,[13],inactive
same,outcome,[14],inactive
same,outcome,[15],inactive
same,outcome,[16],inactive
same,outcome,[17],inactive
same,outcome,[18],inactive
same,outcome,[19],inactive
